Screening data from PubChem BioAssay.
Sfp PPTase inh = qHTS Assay for Inhibitors of Bacillus subtilis Sfp phosphopantetheinyl transferase (PPTase). Potency, µM, most hits filed as inhibitors. Biochemical Sfp PPTase activity, qHTS. 4'-phosphopantetheinyl transferase ffp (Bacillus subtilis), Q9F4F7. actives 3.5% (n = 310,000);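 note: the enzyme is Sfp with the accession as filed and its product quenches rhodamine fluorescence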
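Fluorescence-quenching assay with 15 nM Sfp, 5 uM rhodamine-CoA and 12.5 uM BHQ-2-labelled ybbR peptide in pH 7.6 Hepes/MgCl2 buffer. Enzyme was pre-incubated with compound for 15 min at room temperature. Rate was taken from the 30-min fluorescence change (525/598 nm).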
ALDH1A1 block = qHTS Assay for Inhibitors of Aldehyde Dehydrogenase 1 (ALDH1A1) | Aldehyde dehydrogenase 1A1 (Homo sapiens), P00352 | Purified ALDH1A1, NADH fluorescence, propionaldehyde substrate | Potency, µM (titrated, usually from 75.3 µM), actives largely listed as inhibitors | actives 7.3% (n = 220,000) | AID 1030, 2008; active = well fitted inhibition curve with a large enough effect, not every such curve was filed as active; inconclusive = small, poorly fitted or top-dose-only effect, or another doubt; inactive = no such curve, though single readings can be large or run the other way
G9a inh = qHTS Assay for Inhibitors of Histone Lysine Methyltransferase G9a. G9a H3K9 monomethylation, AlphaScreen, 2 h. actives 8.8% (n = 350,000). Potency, µM (doses to about 102 µM), hits mostly inhibitors. AID 504332, 2011. Histone-lysine N-methyltransferase EHMT2 (Homo sapiens), Q96KQ7; note: nearly all actives have a fitted effect of over 75% in size
Target sequence (Q96KQ7 913-1193 limits assumed): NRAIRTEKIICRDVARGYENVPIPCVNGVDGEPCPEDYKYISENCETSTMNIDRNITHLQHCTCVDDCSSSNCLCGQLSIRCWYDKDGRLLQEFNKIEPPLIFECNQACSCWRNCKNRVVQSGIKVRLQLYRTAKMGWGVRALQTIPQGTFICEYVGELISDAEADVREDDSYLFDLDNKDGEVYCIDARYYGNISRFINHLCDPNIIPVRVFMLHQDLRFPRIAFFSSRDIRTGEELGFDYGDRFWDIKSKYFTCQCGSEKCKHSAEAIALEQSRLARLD
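Readings reflect AlphaScreen signal from monomethyl-H3K9 antibody detection. HMT at 20 nM; substrate b-H3K9 500 nM; cofactor SAM 20 uM; 2 h RT reaction; compounds tested as titrations in qHTS with 15 min preincubation.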
miR-21 reporter = qHTS Assay for Modulators of miRNAs and/orActivators of miR-21. HeLa miR-21 FLuc reporter, luciferase, 48 h. Potency, µM (highest dose often 38.3 µM), usual class: activators. 340,000 tested, under 10 active. AID 2288, 2010;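 note: miR-21 action dims this reporter so a rising signal means less miR-21 action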
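Luminescence from a firefly luciferase reporter carrying a miR-21 binding site downstream, stably expressed under a CMV promoter in HeLa cells that make miR-21 endogenously, reports miRNA modulation after 48 h compound exposure up to approximately 40uM final.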
JMJD2E inh = qHTS Assay for Inhibitors of Human Jumonji Domain Containing 2E (JMJD2E). Lysine-specific demethylase 4E (Homo sapiens), B2RXH2. AID 2147, 2009. Potency, µM (highest dose often 57.1 µM), most hits filed as inhibitors. actives 1.6% (n = 230,000). JMJD2E catalytic domain, FDH-coupled NADH fluorescence (FDH is formaldehyde dehydrogenase); note: nearly all actives have a fitted effect of over 50% in size
Target sequence (B2RXH2 1-337 limits assumed): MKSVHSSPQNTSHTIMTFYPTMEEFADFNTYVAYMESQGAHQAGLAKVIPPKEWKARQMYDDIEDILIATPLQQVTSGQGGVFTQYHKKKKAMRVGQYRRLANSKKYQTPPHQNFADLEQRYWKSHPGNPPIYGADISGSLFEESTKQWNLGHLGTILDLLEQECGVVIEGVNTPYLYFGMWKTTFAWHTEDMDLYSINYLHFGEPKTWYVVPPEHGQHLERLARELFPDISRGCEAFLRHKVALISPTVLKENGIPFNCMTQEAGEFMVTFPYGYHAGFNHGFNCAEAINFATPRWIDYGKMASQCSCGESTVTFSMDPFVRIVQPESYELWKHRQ
Lamin A splicing = qHTS Assay for Modulators of Lamin A Splicing | Potency, µM (titrated, usually from 46.1 µM), hits mostly inhibitors | HeLa LMNA splicing GFP/RFP minigene ratio, 48 h | actives 0.01% (n = 200,000); active = well fitted inhibition curve with a large enough effect in the signal ratio, with a control signal flat, not every such curve was filed as active; inconclusive = small, poorly fitted or top-dose-only effect, or effect the other way, or a change in a side signal; the % refers to the signal ratio
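S3 HeLa cells stably expressing lamin A-EGFP splicing minigene plus DsRed2, 600 cells/well, 48 h compound exposure at 37C. Laser-scanning cytometry; analysed as GFP (500-530 nm)/RFP (575-640 nm) total intensity ratio; 0.5% DMSO vehicle.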
A number is an active result; 0 = inactive; ? = inconclusive; - = no result given; [ ] = another dose, or the depositor's remark. The list is not random: actives were taken first. Their share in the collection is about 13%. Unless noted, calls come from the whole dose curve; as a rule, active = well fitted curve in the direction sought with a large enough effect; inconclusive = small, poorly fitted or top-dose-only effect, or another doubt; inactive = no such curve, though single readings can be large; an effect the other way counts as inactive or inconclusive.

SMILES | Sfp PPTase inh | ALDH1A1 block | G9a inh | miR-21 reporter | JMJD2E inh | Lamin A splicing
COc1cc(CC(=O)OCC(=O)Nc2ccc(S(=O)(=O)N3CCCC3)cc2)cc(OC)c1OC | 0 | 20µM | 0 | 0 | 0 | 0
COc1ccccc1CNC(=O)[C@@H](NC(=O)C1CCN(C(=O)[C@@H]2CCCN2)CC1)C(C)C | 0 | - | 0[12.7 µM] | 0 | - | -
COc1cc(/C=C2\SC(=S)N(NC(=O)c3ccc(O)c(OC)c3)C2=O)ccc1O | 0 | - | 35µM | 0 | - | -
Cc1cc(O)c(/C=N/c2ccccn2)c(=O)o1 | ? | 0 | 14µM | 0 | ? | 0
Cc1ccc(SC(CC(=O)c2ccc(C)cc2)C(=O)O)cc1 (stereo unspecified) | 11µM | 0.13µM | 0 | 0 | 0 | ?
CCCC(=O)OCc1cnc(C)c2oc(=O)c(C(=O)Nc3ccc(F)cc3C)cc12 | - | - | 0 | 0 | - | 0
CCn1c(O)c(C=NC2CCCC2)sc1=S | 0 | ? | ? | 0 | 0 | 0
O=C(CN1CCCCC1)N1CCCc2c1c(=O)oc1ccc(OCc3ccccc3)cc21 | 0 | ? | 0 | 0 | ? | 0
CC1CCCCN1CC(=O)Nc1ccc2c(c1)OCO2 (stereo unspecified) | - | - | 0[12.7 µM] | - | - | -
CCN(CC(=O)NCc1ccc(Cl)cc1)C(=O)/C=C/c1ccc(Cl)c([N+](=O)[O-])c1 | 79µM | - | 0 | 0 | - | -
Cc1ccc2oc3c(c(=O)c2c1)C(c1ccccc1F)N(CCCN1CCOCC1)C3=O (stereo unspecified) | - | - | 0 | 0 | - | -
CN(C(=O)COC(=O)c1ccc([N+](=O)[O-])cc1N)c1ccccc1 | 0 | 0 | 0 | 0 | 0 | -
Nc1ccc(Sc2nnnn2-c2ccccc2)c(Cl)c1 | 0 | 22µM | 0[12.7 µM] | 0 | 0 | 0
Cc1sc(NC(=S)NC(=O)C(C)(C)C)c(C(N)=O)c1C | ? | 7.9µM | 0[0.0925 µM] | 0 | 0 | 0
CCNc1ccccc(C(=O)/C=C/c2ccc3c(c2)OCO3)c1=O | 45µM | 10µM | 5µM | 0 | 20µM | 0
COc1ccc(CNc2cc(C)ccc2C)c(OC)c1OC | 0 | ? | ? | 0 | 0 | ?
Cc1ncc(C[n+]2csc(CCOC(=O)C34CC5CC(CC(C5)C3)C4)c2C)c(N)n1 | 0 | 0 | 0 | 0 | 0 | 0
Cc1cc2c(s1)c1c(n2C)C(=O)N(Cc2ccccc2F)C1 | - | - | 0[12.7 µM] | - | - | -
COc1ccc(-c2nnc3sc(C(C)N4C(=O)c5ccccc5C4=O)nn23)cc1 (stereo unspecified) | 0 | 0 | ? | 0 | 0 | 0
Cc1ccc(-c2n[nH]c(=S)n2/N=C/c2ccc(C(=O)O)cc2)cc1 | ? | - | 3.2µM | 0 | - | -
CS(=O)(=O)N(CC(=O)N1CCCC1)Cc1ccc(Cl)c(Cl)c1 | 0 | - | 0 | 0 | - | -
O=C(Cn1nnc(-c2ccccc2-n2cnnn2)n1)c1ccccc1 | 0 | 13µM | 0[12.7 µM] | 0 | 0 | 0
CCOC(=O)N1C(=O)c2cc(OC)ccc2S1(=O)=O | 0 | 0 | 0[0.501 µM] | 0 | 0 | 0[0.0737 µM]
COc1ccc(CCNC(=O)/C=C\c2ccccc2)cc1OC | 0 | 0 | 0 | 0 | 0 | 0
Cc1ccc([N+](=O)[O-])cc1NC(=O)CN(C)CCOc1ccccc1 | 0 | - | 3.2µM | 0 | - | -
SMILES | Sfp PPTase inh | ALDH1A1 block | G9a inh | miR-21 reporter | JMJD2E inh | Lamin A splicing
COc1ccc(S(=O)(=O)N(C(=O)c2ccco2)c2cc3sc(=O)oc3c3ccccc23)cc1 | 7.94µM | 25.1µM | 1.41µM | 0 | 12.6µM | 0
S=C(NCc1ccncc1)Nc1ccc(Br)cc1Cl | 0 | - | ? | 0 | - | -
Cc1ccc(CCNC(=O)C2CCN(C(=O)c3sccc3-n3cccc3)CC2)cc1 | 0 | 1µM | ? | 0 | 0 | 0
CCN(CC)S(=O)(=O)c1cccc(-c2nnc(SCC(N)=O)n2C)c1 | 0 | 0 | 0 | 0 | 0 | -
Cc1cccc(C=Nc2ccc3c(c2)oc2ccccc23)c1O | ? | 0 | 0 | 0 | 0 | 0
COc1ccc(N2CCN(C(=O)c3cn(CC4CCCCC4)nn3)CC2)cc1 | 0 | - | 35.5µM | 0 | - | -
COc1ccc(S(=O)(=O)NC(C)C(=O)Nc2ccccc2C(F)(F)F)cc1 (stereo unspecified) | 0 | 0 | 11µM | 0 | 0 | 0
Clc1ccc(-c2nn3c(-c4cccc(Cl)c4)nnc3s2)cc1 | 0 | 0 | 0 | 0 | 0 | 0
N#CCCn1c(=S)[nH]c2ccccc21 | 0 | ? | 7.08µM | 0 | 0 | 0
Nc1ccc(Oc2ccc3c(c2)C(=O)N(CC2CCCO2)C3=O)cc1 (stereo unspecified) | 0 | 28µM | 0 | 0 | 0 | -
COc1ccc(CNC(=O)c2sc3nc4n(c(=O)c3c2C)CCCCC4)cc1 | - | - | 14µM | 0 | - | 0
CSc1nncn1/N=C/c1ccc([N+](=O)[O-])cc1 | 0 | 0 | 0 | 0 | 0 | 0
CCOC(=O)c1ccc(NS(=O)(=O)c2ccc3[nH]c(=O)[nH]c3c2)cc1 | 22µM | 16µM | 11µM | 0 | 0 | 0
CCNc1oc(COc2ccccc2F)nc1C#N | 0 | ? | 40µM | 0 | 0 | 0
O=C(OCc1nc2ccccc2s1)[C@@H]1CCCN1S(=O)(=O)c1ccccc1F | 0 | 7.9µM | 0 | 0 | 0 | 0
O=C1c2oc3ccc(Cl)cc3c(=O)c2C(c2ccccn2)N1CCCN1CCOCC1 (stereo unspecified) | 25µM | 7.9µM | 20µM | 0 | ? | 0
O=C(COC(=O)CC1CC2CCC1C2)Nc1cccc(S(=O)(=O)NC2=NCCCCC2)c1 (stereo unspecified) | 0 | ? | ? | 0 | 0 | 0[9.22 µM]
O=C1SC(SCc2ccccc2Cl)=N/C1=C\c1ccc(C(=O)O)cc1 | 0 | ? | 40µM | 0 | 0 | 0
COc1cc2oc(-c3ccccc3)cc(=O)c2cc1OC | 0 | ? | - | - | ? | -
CN(C)CCCN1C(=O)C(O)=C(C(=O)c2cc3ccccc3o2)C1c1ccccc1 (stereo unspecified) | 0 | 0 | 14.1µM | 0 | 0 | 0
OC1=C(O)c2nc3cc(F)ccc3nc21 | 40µM | - | 40µM | 0 | ? | -
Cc1cc(C)cc(NC(=O)C2CCN(S(=O)(=O)c3cccc(-c4noc(C)n4)c3)CC2)c1 | - | - | 0 | ? | - | ?
Cc1ccc2c(c1)c1c(c(=O)n(-c3cccc(Cl)c3)c(=O)n1CC(=O)Nc1c(C)cccc1C)n2C | - | - | 0 | 0 | - | -
Brc1ccc(CN2CCSCC2)cc1 | 0 | ? | 20µM | 0 | ? | 0
COc1ccccc1C(c1nnnn1Cc1ccccc1)N1CCN(c2nc3ccccc3s2)CC1 (stereo unspecified) | 0 | 0 | 35µM | 0 | 0 | ?
